Results filed as inconclusive are left out. A number with no mark means an inactive call. Calls come from the whole dose curve; as a rule, active = well fitted activation curve with a large enough effect in the repeat runs; inconclusive = weak or mixed curves; inactive = flat fitted curve, though single readings scatter.
% is set by controls: 0 for no effect and ±100 for the full control effect.

A short description of the test: A CellTox Green Cytotoxicity Assay to monitor cytotoxicity in HepG2 cells - 8 hour (AID 1224890). Note: nearly all actives have a fitted effect of over 45% in size. The settings on record: CellTox Green fluorescence; series mostly up to 76.8 µM; cytotoxicity increase: at the top concentration. The text has this: National Center for Advancing Translational Sciences [NCATS]
NIH Chemical Genomics Center [NCGC]
U.S. Environmental Protection Agency [EPA]
National Institutes of Environmental Health Sciences [NIEHS]
National Toxicology Program [NTP]
Cell-based models are critical for drug discovery. Determining the natural cytotoxic effects resulting from test compounds is an essential research activity. A CellTox Green Cytotoxicity Assay to monitor cytotoxicity in real time of continues cell culture during 40 hours of the compound treatment was used to screen Tox21 10K library compounds in HepG2 cells. CellTox Green Cytotoxicity Assay is a nonlytic, homogeneous, biofluorescent method to measure cytotoxicity in cell culture after experimental manipulation. The assay system uses a proprietary asymmetric cyanine dye that is excluded from viable cells but preferentially stains the dead cell's DNA. […] Viable cells produce no appreciable increases in fluorescence. Therefore, the fluorescence signal produced by the binding interaction with dead cell DNA is proportional to cytotoxicity.
The mixture of HepG2 cell suspension and reagents were dispensed at 600cells/6 ul/well in 1536-well tissue culture treated black solid bottom plates using a Multidrop dispenser. After the assay plates were incubated at a 37 C/5% CO2 incubator for 5 hours, 23 nL of compounds dissolved in DMSO, positive and negative controls was transferred to the assay plate by a pintool work station. The plates were incubated at 37 C for 40 hours. The fluorescence intensity were measured at 0h, 8h, 16h, 24h, 32h and 40h time points using ViewLux plate reader during compound treatment.
`CCCC/C=C/C=C\C=O`: the “cytotoxicity increase” value was 0.696%.

Turning to `COc1ccc(-c2cc(=O)c3c(O)cc(O[C@@H]4O[C@H](CO[C@@H]5O[C@@H](C)[C@H](O)[C@@H](O)[C@H]5O)[C@@H](O)[C@H](O)[C@H]4O)cc3o2)cc1O`, the “cytotoxicity increase” value is 2.9% [at 35.3 µM].

Regarding `O=C1c2ccccc2C(=O)C1c1ccccc1`, the “cytotoxicity increase” value was -4.24% [at 35.3 µM].

`CO[C@@H]1[C@@H](OC(N)=O)[C@@H](O)[C@H](Oc2ccc3c(O)c(NC(=O)c4ccc(O)c(CC=C(C)C)c4)c(=O)oc3c2C)OC1(C)C`: the “cytotoxicity increase” value was -15.6% [at 35.3 µM].

For the compound `Cc1c(I)c(=O)n(-c2ccccc2)n1C`, the “cytotoxicity increase” value is -3.92% [at 35.3 µM].

As to `OCCC(F)(F)C(F)(F)C(F)(F)C(F)(F)C(F)(F)C(F)(F)C(F)(F)C(F)(F)F`, the “cytotoxicity increase” value is 18.5%.

With `C=C(C)C(=O)OCCOP(=O)(O)OCCOC(=O)C(=C)C`, the “cytotoxicity increase” value is -7.75%.

`Cc1cccc2nccnc12`: the “cytotoxicity increase” value was -9.93%.

For `CCOCCOC(=O)/C=C/c1ccc(OC)cc1`, the “cytotoxicity increase” value is -17.8% [at 35.3 µM].

With `CC(C)CC(C)CC(C)CC(C)COC(=O)c1ccccc1C(=O)OCC(C)CC(C)CC(C)CC(C)C` (stereo not given), the “cytotoxicity increase” value was 12.5%.

Consider `O=Cc1ccc(Cl)c(Cl)c1`, for which the “cytotoxicity increase” value was -1.39%.

Take `CCOc1cc(NC(C)=O)ccc1C(=O)OC`: the “cytotoxicity increase” value was -0.0034% [at 35.3 µM].

Take `COC(=O)[C@@H]1[C@H]2C[C@H]3c4[nH]c5ccccc5c4CCN3C[C@@H]2CC[C@@H]1O`: the “cytotoxicity increase” value is -0.108% [at 35.3 µM].

For `CC(CO)c1ccccc1` (stereo not given), the “cytotoxicity increase” value is -9.67%.

Consider `CC(=O)c1sc(C)nc1C`, for which the “cytotoxicity increase” value is 9.01%.

In the case of `CC[C@H](C)C(=O)O[C@H]1C[C@H](O)C=C2C=C[C@H](C)[C@H](CC[C@@H](O)C[C@@H](O)CC(=O)O)[C@H]21`, the “cytotoxicity increase” value is -0.0853%.

In the case of `CCCCCCN`, the “cytotoxicity increase” value was 3.96%.

`CCOC(=O)/C=C/c1ccccc1`: the “cytotoxicity increase” value was 0.582%.

On to `CN(C)CCOCCO`, for which the “cytotoxicity increase” value is 0.0761%.

For `O=S(=O)(O)c1ccc2cc(O)c(S(=O)(=O)O)cc2c1`, the “cytotoxicity increase” value is 7.83%.

`C=C(C)C(=O)OCCNC(C)(C)C`: the “cytotoxicity increase” value was 13.2%.

As for `CC(C)CCCCOC(=O)c1ccccc1C(=O)OCCCCC(C)C`, the “cytotoxicity increase” value is -7.47%.

Turning to `CCCCCCCCCCl`, the “cytotoxicity increase” value was -1.34%.

In the case of `CCCCCCCCCC(C)=O`, the “cytotoxicity increase” value is 9.86%.

Regarding `Oc1ccccc1-c1nnco1`, the “cytotoxicity increase” value is -11.1% [at 35.3 µM].

`CCOCCOCCOCC`: the “cytotoxicity increase” value was 4.31%.

On to `CCOC(=O)[C@H](CCc1ccccc1)N[C@@H](C)C(=O)N1C(=O)N(C)C[C@H]1C(=O)O`, for which the “cytotoxicity increase” value was 9.35% [at 35.3 µM].

As to `C[C@@H](Oc1ccc(CNC(=O)c2cccnc2Oc2ccc3c(c2)OCO3)c(F)c1)C(=O)O`, the “cytotoxicity increase” value is -0.282%.

As for `O=C(CS(=O)Cc1ccco1)NC/C=C\COc1cc(CN2CCCCC2)ccn1` (stereo not given), the “cytotoxicity increase” value was 5.44% [at 35.3 µM].

As to `C=C(C)C1CCC(C)(O)CC1` (stereo not given), the “cytotoxicity increase” value is -1.74%.

Consider `CC(COC(C)(C)C)OCCCO` (stereo not given), for which the “cytotoxicity increase” value is -7.02%.

Regarding `CCCCCCCCCCCCCC`, the “cytotoxicity increase” value was -5.01%.

As for `Cc1cc2cc3c(C)cc(=O)oc3c(C)c2o1`, the “cytotoxicity increase” value was 0.0226% [at 35.3 µM].

On to `CC(=O)/C=C/C1C(C)=CCC(C)C1(C)C` (stereo not given), for which the “cytotoxicity increase” value is 0.537%.

On to `COc1ccc(S(=O)(=O)N2c3ccc(Cl)cc3[C@@](O)(c3ccccc3Cl)[C@H]2C(=O)N2CCC[C@@H]2C(N)=O)cc1OC`, for which the “cytotoxicity increase” value is -12.7% [at 35.3 µM].

As for `COCCOC(=O)C1=C(C)NC(C)=C(C(=O)OC(C)C)C1c1cccc([N+](=O)[O-])c1` (stereo not given), the “cytotoxicity increase” value is 0.563% [at 35.3 µM].

With `C[C@H](N)[C@H](O)c1cccc(O)c1`, the “cytotoxicity increase” value was -11.6% [at 35.3 µM].

With `O=S(=O)(O)c1cc(O)c2ccc(Nc3ccccc3)cc2c1`, the “cytotoxicity increase” value is 1.5%.

As for `Cc1ccccc1OCC(O)CO` (stereo not given), the “cytotoxicity increase” value is 4.54% [at 35.3 µM].

Turning to `O=C(O)CCSSCCC(=O)O`, the “cytotoxicity increase” value was 0.438%.
